# Compound activity: PubChem, National Center for Advancing Translational Sciences (NCATS)
# This is a sample that favours compounds with a hit; in the whole collection about 6.6% have one here.
# HT1080 IDH1KD tx = kills HT-1080 cells with IDH1 knockdown; HT-1080 IDH1 knockdown viability, ATP luminescence, 48 h; Potency, µM (series often up to 46.1 µM), hits mostly cytotoxic; 2% of 360,000 active; AID 686971
#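 Using the IDH1-knockdown HT-1080 line run in the same batch and compound series as the NT line, viability after 48 h at 37 °C was determined by CellTiter-Glo luminescence and expressed as % activity.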
# HepG2 tox = kills HepG2 cells in TGF-b inhibitor counter-screen | Potency, µM (top dose mostly 46.1 µM), hits mostly cytotoxic | 0.76% of 410,000 active | HepG2 CAGA-GFP viability, ATP luminescence, 18 h
#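 CellTiter-Glo luminescence gave cytotoxicity after 18 hours at 37 degrees C. The cells were HepG2 CAGA-GFP in 1% FBS DMEM, stimulated with 500 pg/mL TGF-beta after compound addition. %Activity was normalised to no-cell wells (complete cell-killing) and DMSO (no toxicity), and curves were fitted and classified.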
# HT1080-NT tox = kills 2HG-producing HT-1080-NT fibrosarcoma cells; HT-1080-NT fibrosarcoma viability, CellTiter-Glo ATP luminescence, 48 h; Potency, µM (doses to about 46.1 µM), actives largely listed as cytotoxic; 1.6% of 360,000 active;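 further: NT is the 2HG producing partner of a matched IDH1 knockdown line; nearly all actives have a fitted effect of over 55% in size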
#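 Compounds were tested in concentration-response format on HT-1080-NT cells for 48 hours at 37 degrees C. Cell viability came from CellTiter-Glo luminescence; curves were classified by r2, response magnitude and activity.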
# KB-V1 MDR tox = KB-V1 MDR subline cytotoxicity; 3.4% of 400,000 active; AID 1347076; KB-V1 MDR cells viability, CellTiter-Glo, 72 h; Potency, µM (highest dose often 46.1 µM), usual class: cytotoxic; further: nearly all actives have a fitted effect of over 60% in size
#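 Cytotoxicity via CellTiter-Glo luminescence after 72 h compound exposure at 37 degrees C. Cells: drug-selected KB-V1 line, DMEM phenol-red free plus 10% FBS. Compounds tested at multiple concentrations; normalized data fitted to concentration-effect curves.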
# KB-3-1 tox = kills parental KB-3-1 adenocarcinoma cells | KB-3-1 viability, CellTiter-Glo ATP luminescence, 72 h | Potency, µM (highest dose often 46.1 µM), most hits filed as cytotoxic | 1.4% of 400,000 active; further: nearly all actives have a fitted effect of over 60% in size
#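 KB-3-1 cells, DMEM (no phenol red) + 10% FBS; compound by pin transfer, 72 h, 37 °C. Readout: CellTiter-Glo luminescence after 10 min. Data normalized, curve-fitted.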
# TGFb inhibitor = blocks TGF-b signaling. 1.2% of 410,000 active. HepG2 CAGA-GFP TGF-b/SMAD3 reporter, GFP fluorescence, 18 h; TGF-beta stimulated, 500 pg/mL final. Potency, µM (highest dose often 46.1 µM), actives largely listed as inhibitors; further: nearly all actives have a fitted effect of over 65% in size
#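 Read-out: total well GFP (ex488/em500-530) summed from mean per-cell fluorescence. Cells: HEPG2 CAGA-GFP, 1% FBS DMEM, 18 h at 37 degrees C with 500 pg/mL final TGF-beta. Unstimulated wells served as the full-inhibition control; stimulated DMSO wells = 0%.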
# A number is an active result; . = inactive; ? = inconclusive; / = no result given; [ ] = dose if it differs, or a comment. The call rests on the fitted dose curve; in most records, active means well fitted curve in the direction sought with a large enough effect; inconclusive means small, poorly fitted or top-dose-only effect, or another doubt; inactive means no such curve, though single readings can be large; an effect the other way counts as inactive or inconclusive.
SMILES,HT1080 IDH1KD tx,HepG2 tox,HT1080-NT tox,KB-V1 MDR tox,KB-3-1 tox,TGFb inhibitor
CCC(C)(C)NC(=O)C(c1ccc(C)cc1)N(Cc1cccs1)C(=O)c1ccc2c(c1)OCCO2 (configuration not stated),?,.,?,18µM,.,?
O=C(c1ccc2c(=O)n(CCc3ccccc3)c(=O)[nH]c2c1)N1CCN(c2ccc(Cl)cc2)CC1,/,.,/,.,.,4.5µM
Cc1cccc(C(=O)Nc2cccc(C(=O)OCc3cc(=O)n4nc(C5CC5)sc4n3)c2)c1,/,.,/,.,.,.
CCOc1cc(CNC2CCCC2)cc(Cl)c1OCc1ccccc1,?,.,21µM,?,?,.
O=C(c1cnc2cc(-c3ccccc3)nn2c1)c1cc([N+](=O)[O-])ccc1O,/,.,/,.,?,?
Cc1ccc(/C=N/NC(=O)c2cc(-c3ccncc3)nc3ccccc23)o1,1.8µM,.,?,.,5.8µM,?
CSc1ncc(Cl)c(C(=O)N(Cc2ccc(C)cc2)C2CCS(=O)(=O)C2)n1 (configuration not stated),/,.,/,.,.,.
O=C(CCN1CCOCC1)c1ccc(N2CCCCC2)cc1,.,.,.,.,?,14µM
Cc1ccnc(NS(=O)(=O)c2ccc(NC(=O)C(C)(C)Oc3ccc(Cl)cc3)cc2)n1,/,.,/,.,.,.
COc1ccc2nc(Nc3nc(CSc4nnnn4-c4ccccc4)cc(=O)[nH]3)nc(C)c2c1,.,.,.,16.4µM,?,.
Cc1cccc(C)c1NC(=O)c1csc2c1CCCC2,/,.,/,/,/,.
O=C(/C=C/c1ccc([N+](=O)[O-])cc1)Nc1cccc(S(=O)(=O)NC2=NCCCCC2)c1,.,.,.,18µM,.,?
COc1ccccc1/C=C/C(=O)OCC(=O)N1CCc2ccccc21,.,.,.[9.24 µM],?,.,.
O=C(Nc1cccn(Cc2c(Cl)cccc2Cl)c1=O)c1ccccc1Cl,.,.,.,5.8µM,?,?
Cc1ccc(C(=O)NCC(c2ccc3c(c2)OCO3)N2CCOCC2)cc1 (configuration not stated),/,.,/,.,.,.
CCC(=O)c1ccc(OCc2ccc(C(=O)OC)cc2)c(OC)c1,.,.,.,?,.,.
CC(C)CNC(=O)c1ccccc1NC(=O)c1ccc(CSc2ccccc2)cc1,.,.,.,13µM,.,.
CN(c1cccc(NC(=O)CN(c2ccc(F)cc2)S(C)(=O)=O)c1)S(C)(=O)=O,.,.,.,.,.,.
COc1ccc(-c2nnc3ccc(SC(C)C)nn23)cc1OC,/,.,/,20.6µM,.,?
O=C(c1ccc(CN2CCOCC2)cc1)N1CCC(Cc2ccccc2)CC1,.,.,.,21µM,.,.
COc1ccc(CCNC(=S)N2CCC(Cc3ccccc3)CC2)cc1OC,.,.,.,15µM,?,?
Cc1[nH]n(-c2ccc([N+](=O)[O-])cc2)c(=O)c1C=NCCN1CCN(C(=O)c2cccc(F)c2)CC1,16µM,7.9µM,18µM,16µM,.,.
Cc1nc(SCC(=O)Nc2ccccc2Cl)cc(-c2ccccc2)n1,/,.,/,/,/,.
N#C/C(=N\Nc1c(Cl)cccc1Cl)C(=O)NN,.,.,.,8.2µM,15µM,?
CC(=O)Nc1cccc(-c2ccnc3c2CC(C)(C(=O)NCc2ccc(F)c(F)c2)O3)c1 (configuration not stated),?,.,?,?,15µM,.
Cc1cccc(NC(=O)COC(=O)c2ccc(S(=O)(=O)N3CCCCCC3)cc2)c1,.,.,.,16µM,.,.
Cc1cc(C)cc(N=Cc2[nH]c3ccc(Br)c(Cl)c3c2O)c1,?,.,?,?,?,.
CC1Cc2ccccc2N1C(=O)c1ccc2snnc2c1 (configuration not stated),.,.,.,.,.,.
Cc1cc(C)cc(NC(=O)C[n+]2ccccc2)c1,.,.,.,.,.,.
